# According to article PMC5540273 (PLoS ONE, 2017):
# Values joined by “and” are separate entries in the source; they are usually repeats but may differ in a detail not shown here. Identical values can stand only once. Like-named read-outs stand apart in the source and are kept apart here.
# Assays:
# TLK2 = conditions: concentration: 1 μM, replicates: in singlicate, n = 1
# TNIK = conditions: concentration: 1 μM, replicates: in singlicate, n = 1
# TNK1 = conditions: concentration: 1 μM, replicates: in singlicate, n = 1
# TNK2 = conditions: concentration: 1 μM, replicates: in singlicate, n = 1
# TNNI3K = conditions: concentration: 1 μM, replicates: in singlicate, n = 1
# TRKA = system: T1, TRKA; conditions: concentration: 1 μM, replicates: in singlicate, n = 1
# T1 construct: gene NTRK1
# TRKB = conditions: concentration: 1 μM, replicates: in singlicate, n = 1
# TRKC = system: T2, TRKC; conditions: concentration: 1 μM, replicates: in singlicate, n = 1
# T2 construct: gene NTRK3
# TRPM6 = conditions: concentration: 1 μM, replicates: in singlicate, n = 1
# TSSK1B = conditions: concentration: 1 μM, replicates: in singlicate, n = 1
# TSSK3 = conditions: concentration: 1 μM, replicates: in singlicate, n = 1
# TTK = conditions: concentration: 1 μM, replicates: in singlicate; n = 1
# TXK = conditions: concentration: 1 μM, replicates: in singlicate, n = 1
# [1] = system: TYK2(JH1domain-catalytic); conditions: concentration: 1 μM, replicates: in singlicate, n = 1
# [2] = system: TYK2(JH2domain-pseudokinase); conditions: concentration: 1 μM, replicates: in singlicate, n = 1
# TYRO3 = conditions: concentration: 1 μM, replicates: in singlicate, n = 1
# ULK1 = conditions: concentration: 1 μM, replicates: in singlicate, n = 1
# ULK2 = conditions: concentration: 1 μM, replicates: in singlicate; n = 1
# ULK3 = conditions: concentration: 1 μM, replicates: in singlicate, n = 1
# VEGFR2 = system: T3, VEGFR2; conditions: concentration: 1 μM, replicates: in singlicate, n = 1
# T3 construct: gene KDR
# 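Also: KINOMEscan kinase panel screen.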
structure (smiles),measurement,setting,value
Cc1nnc(-c2ccc3occ(-c4ccc(C(C)O)cc4)c3c2)o1 (stereo not shown),%Inh,TLK2,0%
same,%Inh,TNIK,0%
same,%Inh,TNK1,0%
same,%Inh,TNK2,0%
same,%Inh,TNNI3K,27%
same,%Inh,TRKA,0%
same,%Inh,TRKB,0%
same,%Inh,TRKC,37%
same,%Inh,TRPM6,0%
same,%Inh,TSSK1B,0%
same,%Inh,TSSK3,1%
same,%Inh,TTK,8%
same,%Inh,TXK,4%
same,%Inh,[1],0%
same,%Inh,[2],2%
same,%Inh,TYRO3,6%
same,%Inh,ULK1,1%
same,%Inh,ULK2,2%
same,%Inh,ULK3,6%
same,%Inh,VEGFR2,0%
Nc1nc(-c2ccc3c(N)n[nH]c3c2)cc(N2CCCC2)n1 [GSK2227430],%Inh,TLK2,0%
same,%Inh,TNIK,0%
same,%Inh,TNK1,0%
same,%Inh,TNK2,0%
same,%Inh,TNNI3K,0%
same,%Inh,TRKA,0%
same,%Inh,TRKB,0%
same,%Inh,TRKC,0%
same,%Inh,TRPM6,0%
same,%Inh,TSSK1B,0%
same,%Inh,TSSK3,17%
same,%Inh,TTK,11%
same,%Inh,TXK,0%
same,%Inh,[1],0%
same,%Inh,[2],46%
same,%Inh,TYRO3,0%
same,%Inh,ULK1,0%
same,%Inh,ULK2,0%
same,%Inh,ULK3,2%
same,%Inh,VEGFR2,0%
C[C@@H](Oc1cc(-n2cnc3ccc(NC(=O)NC(C)(C)C)cc32)sc1C(N)=O)c1ccccc1Cl [GSK346294],%Inh,TLK2,0%
same,%Inh,TNIK,0%
same,%Inh,TNK1,0%
same,%Inh,TNK2,9%
same,%Inh,TNNI3K,13%
same,%Inh,TRKA,33%
same,%Inh,TRKB,0%
same,%Inh,TRKC,0%
same,%Inh,TRPM6,0%
same,%Inh,TSSK1B,20%
same,%Inh,TSSK3,21%
same,%Inh,TTK,0%
same,%Inh,TXK,0%
same,%Inh,[1],8%
same,%Inh,[2],0%
same,%Inh,TYRO3,0%
same,%Inh,ULK1,0%
same,%Inh,ULK2,0%
same,%Inh,ULK3,15%
same,%Inh,VEGFR2,3%
CCc1ccnc(/C=C/c2n[nH]c3cc(Sc4ccccc4C(=O)NC)ccc23)c1,%Inh,TLK2,0%
same,%Inh,TNIK,5%
same,%Inh,TNK1,48%
same,%Inh,TNK2,0%
same,%Inh,TNNI3K,5%
same,%Inh,TRKA,56%
same,%Inh,TRKB,0%
same,%Inh,TRKC,0%
same,%Inh,TRPM6,4%
same,%Inh,TSSK1B,0%
same,%Inh,TSSK3,0%
same,%Inh,TTK,0%
same,%Inh,TXK,0%
same,%Inh,[1],11%
same,%Inh,[2],0%
same,%Inh,TYRO3,0%
same,%Inh,ULK1,3%
same,%Inh,ULK2,31%
same,%Inh,ULK3,9%
same,%Inh,VEGFR2,99.9%
CNc1ncnc2[nH]ncc12 [SKF-18355],%Inh,TLK2,0%
same,%Inh,TNIK,17%
same,%Inh,TNK1,0%
same,%Inh,TNK2,0%
same,%Inh,TNNI3K,0%
same,%Inh,TRKA,0%
same,%Inh,TRKB,0%
same,%Inh,TRKC,0%
same,%Inh,TRPM6,23%
same,%Inh,TSSK1B,0%
same,%Inh,TSSK3,0%
same,%Inh,TTK,0%
same,%Inh,TXK,0%
same,%Inh,[1],15%
same,%Inh,[2],27%
same,%Inh,TYRO3,0%
same,%Inh,ULK1,11%
same,%Inh,ULK2,42%
same,%Inh,ULK3,14%
same,%Inh,VEGFR2,1%
COc1ccc(Nc2nccc(N3CCC(NC(=O)Nc4cc(C)ccc4C)C3)n2)cc1 (stereo not shown) [GSK1379741],%Inh,TLK2,0%
same,%Inh,TNIK,0%
same,%Inh,TNK1,0%
same,%Inh,TNK2,9%
same,%Inh,TNNI3K,0%
same,%Inh,TRKA,0%
same,%Inh,TRKB,0%
same,%Inh,TRKC,22%
same,%Inh,TRPM6,32%
same,%Inh,TSSK1B,13%
same,%Inh,TSSK3,9%
same,%Inh,TTK,0%
same,%Inh,TXK,0%
same,%Inh,[1],0%
same,%Inh,[2],23%
same,%Inh,TYRO3,0%
same,%Inh,ULK1,15%
same,%Inh,ULK2,0%
same,%Inh,ULK3,12%
same,%Inh,VEGFR2,0%
CC(C)(CN)c1nc(-c2ccc(Cl)c(O)c2)c(-c2ccncc2)[nH]1.O=C(O)C(F)(F)F [SB-477794],%Inh,TLK2; 1 µM,10% and 4%
same,%Inh,TNIK; 1 µM,89% and 87%
same,%Inh,TNK1; 1 µM,0% and 84%
same,%Inh,TNK2; 1 µM,0% and 5%
same,%Inh,TNNI3K; 1 µM,85% and 77%
same,%Inh,TRKA; 1 µM,0% and 49%
same,%Inh,TRKB; 1 µM,75% and 32%
same,%Inh,TRKC; 1 µM,55% and 46%
same,%Inh,TRPM6; 1 µM,69% and 54%
same,%Inh,TSSK1B; 1 µM,17% and 0%
same,%Inh,TSSK3; 1 µM,6% and 16%
same,%Inh,TTK,0%
same,%Inh,TXK; 1 µM,100% and 96.2%
same,%Inh,[1]; 1 µM,59% and 16%
same,%Inh,[2]; 1 µM,73% and 41%
same,%Inh,TYRO3; 1 µM,12% and 34%
same,%Inh,ULK1; 1 µM,19% and 0%
same,%Inh,ULK2,0%
same,%Inh,ULK3; 1 µM,16% and 2%
same,%Inh,VEGFR2; 1 µM,86% and 83%
Cc1nnc(-c2ccc(C)c(-c3ccc(C(=O)Nc4ccc(NS(C)(=O)=O)cc4)cc3)c2)o1 [GW702865],%Inh,TLK2,4%
same,%Inh,TNIK,0%
same,%Inh,TNK1,0%
same,%Inh,TNK2,3%
same,%Inh,TNNI3K,0%
same,%Inh,TRKA,23%
same,%Inh,TRKB,0%
same,%Inh,TRKC,26%
same,%Inh,TRPM6,7%
same,%Inh,TSSK1B,15%
same,%Inh,TSSK3,3%
same,%Inh,TTK,0%
same,%Inh,TXK,0%
same,%Inh,[1],20%
same,%Inh,[2],11%
same,%Inh,TYRO3,0%
same,%Inh,ULK1,0%
same,%Inh,ULK2,0%
same,%Inh,ULK3,0%
same,%Inh,VEGFR2,9%
